Hits are enriched below; roughly 2.2% of the tested compounds scored in any of these assays.
Vaccinia Venus – inhibitors of vaccinia virus (Venus reporter). Vaccinia virus Venus reporter expression, fluorescence. Potency, µM (highest dose often 36.5 µM), usual class: inhibitors. 330,000 compounds, 0.46% hits; calls by dose curve; tested in A549 cells; further: nearly all actives have a fitted effect of over 30% in size
FMDV inh – foot and mouth disease virus antiviral activity; FMDV antiviral cell-based qHTS; Potency, µM (series often up to 57.9 µM), actives largely listed as inhibitors; 410,000 compounds, 1.2% hits; AID 1159524; calls by dose curve; tested in HEK293T cells; further: read-out not given here; nearly all actives have a fitted effect of over 45% in size
Vaccinia mCherry – inhibitors of vaccinia virus infection (mCherry reporter signal) | Vaccinia virus mCherry reporter infection, fluorescence | Potency, µM (top dose mostly 36.5 µM), actives largely listed as inhibitors | 310,000 compounds, 0.63% hits; calls by dose curve; tested in A549 cells; further: nearly all actives have a fitted effect of over 35% in size
Giardia FBPA inh-1 – blocks Giardia fructose-bisphosphate aldolase activity. Potency, µM (highest dose often 59.6 µM), hits mostly inhibitors. A8B2U2. AID 2451. purified Giardia FBPA. 290,000 compounds, 0.71% hits; further: nearly all actives have a fitted effect of over 55% in size
Target sequence (A8B2U2 whole entry, looked up): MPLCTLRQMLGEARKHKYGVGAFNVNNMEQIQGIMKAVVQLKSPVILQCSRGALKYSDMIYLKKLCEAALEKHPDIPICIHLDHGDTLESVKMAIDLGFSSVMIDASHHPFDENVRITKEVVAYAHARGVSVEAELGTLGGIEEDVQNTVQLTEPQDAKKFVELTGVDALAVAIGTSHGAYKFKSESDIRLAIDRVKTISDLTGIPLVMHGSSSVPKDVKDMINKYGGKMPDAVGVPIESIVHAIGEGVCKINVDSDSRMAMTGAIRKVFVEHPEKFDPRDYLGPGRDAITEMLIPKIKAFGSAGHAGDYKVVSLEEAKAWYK
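40 nM FBPA preincubated 10 min at RT with compound (up to 57.5 uM final), then substrate plus GAPDH/TPI/NAD/arsenate coupling and diaphorase/resazurin added. Fluorescence read after 20 min at RT, 525/598 nm.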
Giardia growth – blocks growth of Giardia lamblia trophozoites; shares compounds with Giardia FBPA inh-1; Giardia lamblia trophozoite growth inhibition; Potency, µM (titrated, usually from 57.5 µM), actives largely listed as inhibitors; 1,500 compounds, 5% hits;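 further: trophozoites exposed to compound for 48 h at 37 °C; nearly all actives have a fitted effect of over 70% in size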
Mammal cell tox – counter-screen for Giardia aldolase inhibitors: mammalian cell toxicity. mammalian cell viability counter-screen, qHTS. AID 2786. shares compounds with Giardia FBPA inh-1. 1,500 compounds, 4% hits. Potency, µM (titrated, usually from 57.5 µM), actives largely listed as inhibitors;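 further: Chinese hamster ovary cells used as mammalian cytotoxicity surrogate; viability measured as cellular ATP by luminescence; compound exposure lasted 48 h before reading; nearly all actives have a fitted effect of over 60% in size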
Giardia FBPA inh-2 – confirmation of Giardia fructose-bisphosphate aldolase inhibitors | 1,500 compounds, 5% hits | Potency, µM (highest dose often 57.5 µM), actives largely listed as inhibitors | purified Giardia aldolase enzyme activity, qHTS | shares compounds with Giardia FBPA inh-1; further: nearly all actives have a fitted effect of over 45% in size
Rabbit aldolase – blocks rabbit muscle aldolase in Giardia aldolase selectivity test; 1,500 compounds, 4% hits; shares compounds with Giardia FBPA inh-1; Rabbit muscle FBPA enzyme inhibition, selectivity counter-screen; Potency, µM (doses to about 57.5 µM), usual class: inhibitors; further: nearly all actives have a fitted effect of over 60% in size
Target sequence (P00883 whole entry, looked up): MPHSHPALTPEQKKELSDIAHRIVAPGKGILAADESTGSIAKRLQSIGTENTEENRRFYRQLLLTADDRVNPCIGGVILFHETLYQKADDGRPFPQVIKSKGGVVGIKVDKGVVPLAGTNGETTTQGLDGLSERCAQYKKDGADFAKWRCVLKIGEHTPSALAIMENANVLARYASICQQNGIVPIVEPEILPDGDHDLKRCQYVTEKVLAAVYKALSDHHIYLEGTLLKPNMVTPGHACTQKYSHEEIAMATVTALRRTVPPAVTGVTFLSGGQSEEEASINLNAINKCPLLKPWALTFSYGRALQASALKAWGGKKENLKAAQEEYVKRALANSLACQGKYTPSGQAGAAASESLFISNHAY
GAPDH counter – counter-screen for Giardia aldolase inhibitors: GAPDH coupling enzyme. shares compounds with Giardia FBPA inh-1. GAPDH coupling enzyme counterscreen, biochemical, qHTS. Potency, µM (titrated, usually from 57.5 µM), most hits filed as inhibitors. 1,500 compounds, 6% hits. AID 2795; further: nearly all actives have a fitted effect of over 55% in size
Hits are given with their value; i = inactive; ? = inconclusive; nt = not tested or not shown; [ ] = dose if it differs, or a comment. Unless noted, the call rests on the fitted dose curve; in most records, active means well fitted curve in the direction sought with a large enough effect; inconclusive means small, poorly fitted or top-dose-only effect, or another doubt; inactive means no such curve, though single readings can be large; an effect the other way counts as inactive or inconclusive.

SMILES	Vaccinia Venus	FMDV inh	Vaccinia mCherry	Giardia FBPA inh-1	Giardia growth	Mammal cell tox	Giardia FBPA inh-2	Rabbit aldolase	GAPDH counter
c1ccc(CCc2nnc3n2CCN(Cc2ccc4ccccc4n2)CC3)cc1	i	i	i	nt	nt	nt	nt	nt	nt
CN(C)c1ccc(NC2=C(Cl)C(=O)c3ccccc3C2=O)cc1	11µM	?	?	?	11µM	33µM	?	?	3.7µM
Cc1cc(C)nc(N/N=C/c2ccccc2OCC(=O)O)n1	i	i	i	5.01µM	i	i	i	i	i
O=C(NC(=S)Nc1ncc(Br)cc1Br)c1ccccc1	i	i	i	6.31µM	i	i	i	i	i
C[N+](C)(C)c1ccc(/C=C2\C=Cc3ccccc32)cc1	i	nt	i	nt	nt	nt	nt	nt	nt
C=CCn1c(SCC(=O)NCc2ccco2)nnc1-c1cccc(N(C)C)c1	i	nt	i	nt	nt	nt	nt	nt	nt
c1ccc(-c2nn[nH]n2)nc1	nt	i	nt	7.92µM	i	i	i	i	i
CCOc1ccc(CN(C)CC(=O)Nc2cccc(S(=O)(=O)N(C)c3ccccc3)c2)cc1	i	i	i	19.9µM	?	i	i	i	i
CCN(CC)c1ccc2c(C)c(Cl)c(=O)oc2c1	i	i	i	17.7µM	i	i	i	i	i
O=C(NN1C(=O)/C(=C/c2ccc(O)c(O)c2)SC1=S)c1ccccc1	i	?	i	14.1µM	i	i	i	i	i
COc1ccc(OC)c(C2=Nn3c(nnc3-c3ccccc3O)SC2)c1	nt	nt	nt	i	nt	nt	nt	nt	nt
CC[C@H](C)[C@H](N)C(=O)N[C@@H](CCCNC(=N)N)C(=O)N[C@@H](CCC(N)=O)C(=O)NCC(=O)N1CCC[C@H]1C(=O)N[C@@H](CCCCN)C(=O)N[C@@H](CCC(=O)O)C(=O)N1CCC[C@H]1C(=O)N[C@@H](Cc1ccccc1)C(=O)N[C@@H](CCCNC(=N)N)C(=O)N[C@@H](CC(=O)O)C(=O)N[C@@H](Cc1ccc(O)cc1)C(=O)N[C@H](C(=O)N[C@@H](CC(=O)O)C(=O)N[C@@H](CCCNC(=N)N)C(=O)N[C@@H](Cc1ccccc1)C(=O)N[C@@H](Cc1ccc(O)cc1)C(=O)N[C@@H](CCCCN)C(=O)N[C@H](C(=O)N[C@@H](CC(C)C)C(=O)O)[C@@H](C)O)C(C)C	nt	nt	nt	i	nt	nt	nt	nt	nt
O=C(O)c1ccc(Cl)c(S(=O)(=O)Nc2ccc3[nH]c(=O)[nH]c3c2)c1	nt	i	nt	?	i	i	18.3µM	?	16.3µM
COc1cccc(C2(CC(=O)N3CCCCC3CO)CC(=O)N(C)C2=O)c1 (configuration not stated)	i	i	i	nt	nt	nt	nt	nt	nt
COc1ccc(NC(C)=O)cc1NC(C)c1nc2sc(C)c(C)c2c(=O)[nH]1 (configuration not stated)	i	i	i	8.89µM	i[10.4 µM]	i	?	?	?
Cc1ccc(-c2nc(N)s[n+]2-c2ccccc2)cc1	i	i	i	?	nt	nt	nt	nt	nt
Cc1ccccc1C(=O)N/N=C/c1ccccn1	i	?	i	i	nt	nt	nt	nt	nt
CCC1C(=O)NCCN1Cc1ccc2c(c1)CN(Cc1ccc(OC)c(OC)c1)CCO2 (configuration not stated)	?	i	i	nt	nt	nt	nt	nt	nt
Cc1cc(N/N=C(/CCC(=O)O)C(=O)O)nc2ccccc12	i	i	i	16µM	i[10.4 µM]	i	i	i	?
O=C(Cc1ccccc1)NNC(=S)NC(=O)c1cccnc1	i	i	i	7.06µM	i	i	i	i	i
O=C(c1cc(-c2cccc(Cl)c2)nc2ccccc12)N1CCN(c2ccccn2)CC1	i	i	i	i	nt	nt	nt	nt	nt
CC1CN(C(=S)NC(=O)c2ccc([N+](=O)[O-])cc2)CC(C)O1 (configuration not stated)	i	i	nt	19.9µM	5.01µM	i	i	i	i
C=CCNc1nc2c(c(=O)n(C)c(=O)n2C)n1CC	i	i	i	i	nt	nt	nt	nt	nt
COc1ccc(CC2=C(O)c3ccccc3C(=O)C2=O)cc1	i	i	?	i	nt	nt	nt	nt	nt
Cc1cc(C)nc(S[C@H]2C[C@@H](C(=O)N3CCN(c4ccccc4F)CC3)N(Cc3ccccc3C(F)(F)F)C2)n1	i	i	i	nt	nt	nt	nt	nt	nt
SMILES	Vaccinia Venus	FMDV inh	Vaccinia mCherry	Giardia FBPA inh-1	Giardia growth	Mammal cell tox	Giardia FBPA inh-2	Rabbit aldolase	GAPDH counter
COC(=O)c1c(-c2ccc(OC)cc2)sc2ccc(N3CCOCC3)cc12	i	i	?	nt	nt	nt	nt	nt	nt
Cc1cc(O)c(C(=O)/C=C/c2ccc(C(C)C)cc2)c(=O)o1	nt	i	nt	i	nt	nt	nt	nt	nt
COC(=O)c1cccnc1NC(=S)NNC(=O)c1ccncc1	nt	i	nt	7.1µM	i	i	i	i	i
Cn1c(N=Nc2ccccc2)nc2ccccc21	i	i	i	i	nt	nt	nt	nt	nt
O=C(Nc1ccc(F)cc1)Oc1ccc[nH]c1=O	i	i	i	?	i	i	0.46µM	?	i
O=C(NC(=S)Nc1ncccn1)c1ccccc1Cl	i	i	i	3.54µM	?	i	i	i	i
Cn1cnc2c(NCc3ccccc3)nc(Cl)nc21	i	nt	i	nt	nt	nt	nt	nt	nt
CNc1ccc(-c2nc3ccccc3s2)cc1	nt	nt	nt	i	nt	nt	nt	nt	nt
Cc1c(Br)c(=O)oc2c(Br)c(O)c(O)cc12	i	i	i	?	i	i	?	?	i
O=C(CSc1cccc[n+]1[O-])CSc1cccc[n+]1[O-]	i	i	?	15.8µM	i[10.4 µM]	10µM	i	i	i
Cc1ccccc1NC(=O)c1c(C)[nH]c(=S)c(C#N)c1-c1ccco1	i	i	i	i	nt	nt	nt	nt	nt
COc1ccc(C(=O)NC(=S)N2CCNC(=O)C2)cc1Br	nt	i	nt	18µM	i	i	i	i	i
CCN1CCCC1CNCc1cc2ccc(SC)cc2nc1-c1cc(OC)ccc1OC (configuration not stated)	i	i	i	nt	nt	nt	nt	nt	nt
Cc1c(NC(=S)NC(=O)c2cccc(Cl)c2)c(=O)n(-c2ccccc2)n1C	nt	i	nt	12.6µM	i	i	i	i	i
Cc1ccccc1OCC(O)CN1CCN(CC(O)COc2ccccc2C)C(C)C1 (configuration not stated)	i	i	i	14.1µM	i	i	i	i	i
CN(C)c1ccc(/C=C/c2ccnc3c([N+](=O)[O-])cccc23)cc1	i	nt	i	nt	nt	nt	nt	nt	nt
Cc1ncc(-c2ccc(F)cc2)c(C2CCCN(Cc3cccc(O)c3)C2)n1 (configuration not stated)	i	i	i	nt	nt	nt	nt	nt	nt
c1ccc(CNc2ncnc3c2oc2ccccc23)nc1	nt	i	nt	i	nt	nt	nt	nt	nt
CC(=O)N1CCN(C(=O)CSc2nc3c(cnn3-c3ccccc3)c(=O)[nH]2)CC1	i	i	i[1.46 µM]	39.8µM	?	i	i	i	i
